# Assay results as given in PubChem BioAssay (NCATS).
# Inconclusive results are not listed. Entries that show only a call come without a potency. Active and inactive are the calls of the source. Calls follow the shape of the dose curve; as a rule, active = well fitted curve in the direction sought with a large enough effect; inconclusive = small, poorly fitted or top-dose-only effect, or another doubt; inactive = no such curve, though single readings can be large; an effect the other way counts as inactive or inconclusive.
# Key:
# [1] = MultiTox-Fluor Cytotoxicity Assay - LYMP1-001 - Dead Cells (AID 946)
# Method in brief: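 LYMP1-001 lymphoblastoid cells (2500/well) treated 16 h at 37 C. Dead-cell protease cleavage of bis-AAF-R110 read at Ex/Em 485/520. Normalized to DMSO and 15 uM tetraoctylammonium bromide; AC50 from Hill fits.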
# [2] = Cell Viability - LYMP1-002 - Assay at 16 hr (AID 948); also: potency is read from the fitted curve at half-maximal effect
# Method in brief: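 Seed 2500 LYMP1-002 cells per well in complete medium and hold 5 hr at 37 C. Add compound across a concentration series and incubate 16 hr at 37 C. Add CellTiter-Glo, wait 30 min at room temperature, read luminescence.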
# [3] = MultiTox-Fluor Cytotoxicity Assay - LYMP1-002 - Live Cells (AID 955)
# Method in brief: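 Human lymphoblastoid LYMP1-002 cells, 2500/well, treated 16 h at 37 C in complete medium. Live-cell protease activity via GF-AFC fluorescence (Ex/Em 405/510) after 60 min reagent incubation; AC50 from Hill fits.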
# [4] = MultiTox-Fluor Cytotoxicity Assay - LYMP1-002 - Dead Cells (AID 960); also: nearly all actives have a fitted effect of over 60% in size
# Method in brief: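 Human lymphoblastoid LYMP1-002 cells, 2500/well, treated 16 h at 37 C; dead-cell protease cleavage of bis-AAF-R110 read by fluorescence (485/520); normalized to DMSO and 15 uM tetraoctylammonium bromide; AC50 from Hill fit.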
# [5] = MultiTox-Fluor Cytotoxicity Assay - LYMP1-003 - Dead Cells (AID 961); also: nearly all actives have a fitted effect of over 70% in size; also: potency is read from the fitted curve at half-maximal effect
# Method in brief: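 LYMP1-003 human lymphoblastoid cells (2500/well) exposed to compound 16 h at 37 C in complete medium; dead-cell protease read with bis-AAF-R110 fluorescence (Ex/Em 485/520) after 60 min at room temperature. Normalized to DMSO and 15 uM tetraoctylammonium bromide; AC50 from Hill fit.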
# [6] = MultiTox-Fluor Cytotoxicity Assay - LYMP1-003 - Live Cells (AID 962);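 also: cytotoxic hits lower the live-cell protease signal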
# Method in brief: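 LYMP1-003 lymphoblastoid cells, 2500/well in complete medium, treated 16 h at 37 C; live-cell protease cleavage of GF-AFC read by fluorescence (Ex/Em 405/510) after 60 min reagent; AC50 from Hill fits of concentration-response.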
# [7] = Cell Viability - LYMP1-003 - Assay at 24 hr (AID 963); also: potency is read from the fitted curve at half-maximal effect
# Method in brief: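 Human lymphoblastoid LYMP1-003 cells, 2500/well, treated 24 h at 37 C in complete medium. Viability read as intracellular ATP by CellTiter-Glo luminescence after 30 min at room temperature; AC50 from Hill-equation fits of qHTS concentration-response.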
# [8] = Cell Viability - LYMP1-003 - Assay at 40 hr (AID 964); also: nearly all actives have a fitted effect of over 60% in size; also: potency is read from the fitted curve at half-maximal effect
# Method in brief: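 LYMP1-003 human lymphoblastoid cells, 2500/well, preincubated 5 h at 37 C, then treated with compound for 40 h at 37 C. Intracellular ATP read by CellTiter-Glo luminescence after 30 min at room temperature; AC50 from Hill-equation fits.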
# [9] = Cell Viability - LYMP2-003 (AID 965);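 also: cells exposed to compounds for 24 h before reading; nearly all actives have a fitted effect of over 50% in size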; also: potency is read from the fitted curve at half-maximal effect
# Method in brief: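 Seed 2500 lymphoblastoid cells/well; incubate 5 hr, 37 C; add compounds; incubate 24 hr, 37 C; add CellTiter-Glo, 30 min RT; read luminescence. AC50 from Hill fit.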
# [10] = Cell Viability - LYMP2-004 (AID 966); also: nearly all actives have a fitted effect of over 65% in size
# Method in brief: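 Lymphoblastoid LYMP2-004 cells, 2500 per well, were preincubated for 5 hr and then treated with compound for 24 h at 37 C in complete medium. Viability was read as cellular ATP by CellTiter-Glo luminescence, and AC50 values were taken from Hill fits to concentration-response data.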
# [11] = Cell Viability - LYMP2-009 (AID 968); also: nearly all actives have a fitted effect of over 55% in size; also: potency is read from the fitted curve at half-maximal effect
# [12] = Cell Viability - LYMP2-011 (AID 969);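 also: cells exposed to compound for 24 hours; nearly all actives have a fitted effect of over 60% in size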; also: potency is read from the fitted curve at half-maximal effect
# Method in brief: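 2500 cells/well in complete medium, compound-treated 24 h at 37 C. Viability read as intracellular ATP by CellTiter-Glo luminescence after 30 min at room temperature. AC50 from Hill fits of qHTS concentration-response data.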
# [13] = Cell Viability - LYMP2-013 (AID 970); also: nearly all actives have a fitted effect of over 55% in size; also: potency is read from the fitted curve at half-maximal effect
# Method in brief: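 Human lymphoblastoid LYMP2-013 cells, 2500/well, treated 24 h at 37 C in complete medium; viability as intracellular ATP by CellTiter-Glo luminescence after 30 min. AC50 from Hill fits of qHTS concentration-response.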
# [14] = Cell Viability - LYMP2-015 (AID 971); also: nearly all actives have a fitted effect of over 55% in size; also: potency is read from the fitted curve at half-maximal effect
# Method in brief: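 LYMP2-015 human lymphoblastoid cells (2500/well) in complete medium, compound-treated 24 h at 37 C; viability read as cellular ATP by CellTiter-Glo luminescence after 30 min at room temperature. AC50 from Hill-equation fits of qHTS concentration-response data.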
# [15] = Cell Viability - LYMP2-005 (AID 967); also: potency is read from the fitted curve at half-maximal effect
# Method in brief: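 Acute cytotoxicity is scored as a concentration-dependent drop in intracellular ATP in human lymphoblastoid LYMP2-005 cells after 24 h compound treatment. ATP is quantified by luciferase luminescence, and AC50 is derived by Hill-equation modelling.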
Compound,Potency [1],Potency [2],Potency [3],Potency [4],Potency [5],outcome [6],Potency [7],Potency [8],Potency [9],Potency [10],Potency [11],Potency [12],Potency [13],Potency [14],Potency [15]
CC1=CC(=O)NS(=O)(=O)O1,inactive,inactive,inactive,inactive,inactive,inactive,inactive,inactive,inactive,inactive,inactive,inactive,inactive,inactive,–
CC(C)O,inactive,inactive,inactive,inactive,inactive,inactive,inactive,inactive,inactive,inactive,inactive,inactive,inactive,inactive,inactive
CC/C=C\C/C=C\C/C=C\CCCCCCCC(=O)O,inactive,inactive,inactive,inactive,inactive,inactive,inactive,–,39.8 µM (active),–,50.1 µM (active),–,–,50.1 µM (active),–
CO/N=C(/C(=O)N[C@@H]1C(=O)N2C(C(=O)O)=C(COC(N)=O)CS[C@H]12)c1ccco1,inactive,inactive,inactive,–,inactive,inactive,inactive,inactive,inactive,inactive,inactive,inactive,inactive,inactive,inactive
OB(O)O,inactive,inactive,inactive,–,inactive,inactive,inactive,inactive,inactive,inactive,inactive,inactive,inactive,inactive,inactive
CCOC(C)OCC,inactive,inactive,inactive,inactive,inactive,inactive,inactive,inactive,inactive,inactive,inactive,inactive,inactive,inactive,inactive
O=c1n(CC2CO2)c(=O)n(CC2CO2)c(=O)n1CC1CO1 (stereo unspecified),–,39.8 µM (active),–,–,50.1 µM (active),inactive,39.8 µM (active),15.8 µM (active),31.6 µM (active),–,39.8 µM (active),39.8 µM (active),50.1 µM (active),39.8 µM (active),20 µM (active)
CC1=CCC2CC1C2(C)C (stereo unspecified),inactive,inactive,inactive,inactive,inactive,inactive,inactive,inactive,inactive,inactive,inactive,inactive,inactive,inactive,inactive
OCc1ccccc1,inactive,inactive,inactive,inactive,inactive,inactive,inactive,inactive,inactive,inactive,inactive,inactive,inactive,inactive,inactive
Oc1ccc(/C=C/c2cc(O)cc(O)c2)cc1,inactive,inactive,inactive,inactive,inactive,inactive,inactive,–,inactive,inactive,inactive,inactive,inactive,inactive,–
OC[C@H]1O[C@@H]2O[C@H]3[C@H](O)[C@@H](O)[C@@H](O[C@H]4[C@H](O)[C@@H](O)[C@@H](O[C@H]5[C@H](O)[C@@H](O)[C@@H](O[C@H]6[C@H](O)[C@@H](O)[C@@H](O[C@H]7[C@H](O)[C@@H](O)[C@@H](O[C@H]1[C@H](O)[C@H]2O)O[C@@H]7CO)O[C@@H]6CO)O[C@@H]5CO)O[C@@H]4CO)O[C@@H]3CO,inactive,inactive,inactive,inactive,inactive,inactive,inactive,inactive,inactive,inactive,inactive,inactive,inactive,inactive,inactive
Cc1ncc[nH]1,inactive,inactive,inactive,inactive,inactive,inactive,inactive,inactive,inactive,inactive,inactive,inactive,inactive,inactive,inactive
c1ccc2ccccc2c1,inactive,inactive,inactive,inactive,inactive,inactive,inactive,inactive,inactive,inactive,inactive,inactive,inactive,inactive,inactive
COC(=O)c1ccccc1O,inactive,inactive,inactive,inactive,inactive,inactive,inactive,inactive,inactive,inactive,inactive,inactive,inactive,inactive,inactive
C/C=C/C=C/C(=O)O,inactive,inactive,inactive,inactive,inactive,inactive,inactive,inactive,inactive,inactive,inactive,inactive,inactive,inactive,inactive
NCCN,inactive,inactive,inactive,inactive,inactive,inactive,inactive,inactive,inactive,inactive,inactive,inactive,inactive,inactive,inactive
CO,inactive,inactive,inactive,inactive,inactive,inactive,inactive,inactive,inactive,inactive,inactive,inactive,inactive,inactive,inactive
OCC(O)CO,inactive,inactive,inactive,inactive,inactive,inactive,inactive,inactive,inactive,inactive,inactive,inactive,inactive,inactive,inactive
CC[C@H]1OC(=O)[C@H](C)[C@@H](O[C@H]2C[C@@](C)(OC)[C@@H](O)[C@H](C)O2)[C@H](C)[C@@H](O[C@@H]2O[C@H](C)C[C@H](N(C)C)[C@H]2O)[C@](C)(O)C[C@@H](C)CN(C)[C@H](C)[C@@H](O)[C@]1(C)O,inactive,inactive,inactive,inactive,inactive,inactive,inactive,inactive,inactive,inactive,inactive,inactive,inactive,inactive,inactive
